Ten compounds from ChEMBL document CHEMBL2218924, “A broad activity screen in support of a chemogenomic map for kinase signalling research and drug discovery” (Biochem J, 2013) can be followed below.

Assay [1] concerns the target Glycogen synthase kinase-3 alpha (Homo sapiens) (UniProt P49840). Particulars: at 1 µM.
For assay [2] the target is unchanged. Particulars: at 10 µM.
Assay [3] deals with Glycogen synthase kinase-3 beta (Homo sapiens) (UniProt P49841). The conditions noted are these: at 1 µM.
For assay [4] the target is unchanged. Particulars: at 10 µM.
The target in assay [5] is Homeodomain-interacting protein kinase 2 (Homo sapiens) (UniProt Q9H2X6). Particulars: at 1 µM.
For assay [6] the target is unchanged. Particulars: at 10 µM.
Assay [7] deals with Homeodomain-interacting protein kinase 3 (Homo sapiens) (UniProt Q9H422). The conditions noted are these: at 1 µM.
The target is the same in assay [8]. The conditions noted are these: at 10 µM.
For assay [9], the target named is T1, Serine/threonine-protein kinase haspin (Homo sapiens) (UniProt Q8TF76).
T1 sequence (whole entry): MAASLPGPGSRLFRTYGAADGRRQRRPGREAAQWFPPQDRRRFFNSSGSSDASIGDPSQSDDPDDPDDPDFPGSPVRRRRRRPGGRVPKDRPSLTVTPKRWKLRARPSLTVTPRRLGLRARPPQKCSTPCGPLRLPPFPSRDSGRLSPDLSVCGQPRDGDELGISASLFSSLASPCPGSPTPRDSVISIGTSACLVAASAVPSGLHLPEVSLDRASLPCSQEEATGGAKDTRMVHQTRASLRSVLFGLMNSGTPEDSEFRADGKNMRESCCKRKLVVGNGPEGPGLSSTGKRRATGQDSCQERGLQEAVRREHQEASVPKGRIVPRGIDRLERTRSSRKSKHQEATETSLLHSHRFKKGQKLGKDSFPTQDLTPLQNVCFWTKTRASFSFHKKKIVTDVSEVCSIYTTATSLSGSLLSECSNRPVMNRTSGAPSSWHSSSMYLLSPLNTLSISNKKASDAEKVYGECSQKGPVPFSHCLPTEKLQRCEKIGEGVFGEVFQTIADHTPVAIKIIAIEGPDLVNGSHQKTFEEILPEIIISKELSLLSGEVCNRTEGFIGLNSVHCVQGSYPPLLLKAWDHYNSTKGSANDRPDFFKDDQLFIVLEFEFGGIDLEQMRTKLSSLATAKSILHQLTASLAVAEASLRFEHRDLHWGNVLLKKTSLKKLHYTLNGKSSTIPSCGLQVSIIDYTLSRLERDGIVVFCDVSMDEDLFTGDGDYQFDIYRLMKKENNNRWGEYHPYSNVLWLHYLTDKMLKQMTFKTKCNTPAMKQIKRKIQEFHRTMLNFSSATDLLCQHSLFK
The conditions noted are these: at 1 µM.

The target of assay [10] is T1, Serine/threonine-protein kinase haspin (Homo sapiens). The conditions noted are these: at 10 µM.
Assay [11] addresses Tyrosine-protein kinase HCK (Homo sapiens) (UniProt P08631). Particulars: at 1 µM.
The target is the same in assay [12]. Particulars: at 10 µM.
Assay [13] has the same target. The conditions noted are these: at 1 µM. The source holds these as a separate data set.
Assay [14] has the same target. The conditions noted are these: at 10 µM. This is another data set of the same source.
Assay [15] concerns the target Insulin-like growth factor 1 receptor (Homo sapiens) (UniProt P08069). The conditions noted are these: at 1 µM.
Assay [16] deals with T2, Rhodopsin kinase GRK7 (Homo sapiens) (UniProt Q8WTQ7).
T2 sequence (whole entry): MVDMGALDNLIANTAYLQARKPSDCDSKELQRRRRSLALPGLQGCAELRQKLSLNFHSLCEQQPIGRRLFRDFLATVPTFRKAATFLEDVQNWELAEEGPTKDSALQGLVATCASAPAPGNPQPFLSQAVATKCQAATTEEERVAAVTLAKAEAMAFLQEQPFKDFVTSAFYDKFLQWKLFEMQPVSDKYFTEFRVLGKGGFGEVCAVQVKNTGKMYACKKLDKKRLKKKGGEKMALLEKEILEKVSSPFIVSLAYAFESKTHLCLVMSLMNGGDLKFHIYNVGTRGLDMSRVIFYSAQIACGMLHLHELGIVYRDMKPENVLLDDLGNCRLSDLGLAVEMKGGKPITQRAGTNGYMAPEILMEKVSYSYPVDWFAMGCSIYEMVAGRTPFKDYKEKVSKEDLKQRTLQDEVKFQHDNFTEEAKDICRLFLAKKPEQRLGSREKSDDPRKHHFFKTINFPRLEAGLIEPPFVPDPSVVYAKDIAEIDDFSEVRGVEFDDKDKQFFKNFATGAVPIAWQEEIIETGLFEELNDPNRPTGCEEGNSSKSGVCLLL
The conditions noted are these: at 1 µM.

Assay [17] addresses T2, Rhodopsin kinase GRK7 (Homo sapiens). Particulars: at 10 µM.
In assay [18] the target is Homeodomain-interacting protein kinase 1 (Homo sapiens) (UniProt Q86Z02). The conditions noted are these: at 1 µM.
The target is the same in assay [19]. The conditions noted are these: at 10 µM.
In assay [20] the target is G protein-coupled receptor kinase 6 (Homo sapiens) (UniProt P43250). Particulars: at 10 µM.
Chain of G protein-coupled receptor kinase 6 (Homo sapiens) (P43250 whole entry, looked up): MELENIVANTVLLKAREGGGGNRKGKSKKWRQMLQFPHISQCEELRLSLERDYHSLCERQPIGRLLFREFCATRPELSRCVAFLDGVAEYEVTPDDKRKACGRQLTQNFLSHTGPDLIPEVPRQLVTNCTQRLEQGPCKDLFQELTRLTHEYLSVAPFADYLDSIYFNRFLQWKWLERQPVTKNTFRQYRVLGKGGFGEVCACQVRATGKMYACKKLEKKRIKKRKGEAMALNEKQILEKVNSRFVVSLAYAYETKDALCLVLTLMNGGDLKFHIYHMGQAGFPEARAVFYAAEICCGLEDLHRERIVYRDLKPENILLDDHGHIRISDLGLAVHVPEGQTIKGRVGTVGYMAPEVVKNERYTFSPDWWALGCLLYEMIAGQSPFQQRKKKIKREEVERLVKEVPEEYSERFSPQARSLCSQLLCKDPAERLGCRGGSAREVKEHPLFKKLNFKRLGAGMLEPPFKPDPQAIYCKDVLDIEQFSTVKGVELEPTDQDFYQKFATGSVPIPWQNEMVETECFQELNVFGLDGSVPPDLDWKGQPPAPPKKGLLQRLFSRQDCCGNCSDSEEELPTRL

Chain of Tyrosine-protein kinase HCK (Homo sapiens) (P08631 2-526 limits assumed): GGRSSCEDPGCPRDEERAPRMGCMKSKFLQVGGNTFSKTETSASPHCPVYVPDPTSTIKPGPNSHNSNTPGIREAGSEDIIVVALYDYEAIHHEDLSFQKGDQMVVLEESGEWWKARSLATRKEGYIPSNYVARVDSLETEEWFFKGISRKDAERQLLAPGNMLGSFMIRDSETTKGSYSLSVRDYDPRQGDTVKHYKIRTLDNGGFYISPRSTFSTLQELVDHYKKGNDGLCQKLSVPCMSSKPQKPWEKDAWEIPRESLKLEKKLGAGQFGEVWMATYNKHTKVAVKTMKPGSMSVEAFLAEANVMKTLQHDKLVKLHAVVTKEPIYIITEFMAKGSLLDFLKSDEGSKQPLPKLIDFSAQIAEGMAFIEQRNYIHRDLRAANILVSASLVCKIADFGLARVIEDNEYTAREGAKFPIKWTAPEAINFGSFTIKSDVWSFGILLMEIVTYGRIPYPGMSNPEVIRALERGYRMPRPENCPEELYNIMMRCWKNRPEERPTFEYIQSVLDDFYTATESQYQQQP
Chain of Homeodomain-interacting protein kinase 2 (Homo sapiens) (Q9H2X6 whole entry, looked up): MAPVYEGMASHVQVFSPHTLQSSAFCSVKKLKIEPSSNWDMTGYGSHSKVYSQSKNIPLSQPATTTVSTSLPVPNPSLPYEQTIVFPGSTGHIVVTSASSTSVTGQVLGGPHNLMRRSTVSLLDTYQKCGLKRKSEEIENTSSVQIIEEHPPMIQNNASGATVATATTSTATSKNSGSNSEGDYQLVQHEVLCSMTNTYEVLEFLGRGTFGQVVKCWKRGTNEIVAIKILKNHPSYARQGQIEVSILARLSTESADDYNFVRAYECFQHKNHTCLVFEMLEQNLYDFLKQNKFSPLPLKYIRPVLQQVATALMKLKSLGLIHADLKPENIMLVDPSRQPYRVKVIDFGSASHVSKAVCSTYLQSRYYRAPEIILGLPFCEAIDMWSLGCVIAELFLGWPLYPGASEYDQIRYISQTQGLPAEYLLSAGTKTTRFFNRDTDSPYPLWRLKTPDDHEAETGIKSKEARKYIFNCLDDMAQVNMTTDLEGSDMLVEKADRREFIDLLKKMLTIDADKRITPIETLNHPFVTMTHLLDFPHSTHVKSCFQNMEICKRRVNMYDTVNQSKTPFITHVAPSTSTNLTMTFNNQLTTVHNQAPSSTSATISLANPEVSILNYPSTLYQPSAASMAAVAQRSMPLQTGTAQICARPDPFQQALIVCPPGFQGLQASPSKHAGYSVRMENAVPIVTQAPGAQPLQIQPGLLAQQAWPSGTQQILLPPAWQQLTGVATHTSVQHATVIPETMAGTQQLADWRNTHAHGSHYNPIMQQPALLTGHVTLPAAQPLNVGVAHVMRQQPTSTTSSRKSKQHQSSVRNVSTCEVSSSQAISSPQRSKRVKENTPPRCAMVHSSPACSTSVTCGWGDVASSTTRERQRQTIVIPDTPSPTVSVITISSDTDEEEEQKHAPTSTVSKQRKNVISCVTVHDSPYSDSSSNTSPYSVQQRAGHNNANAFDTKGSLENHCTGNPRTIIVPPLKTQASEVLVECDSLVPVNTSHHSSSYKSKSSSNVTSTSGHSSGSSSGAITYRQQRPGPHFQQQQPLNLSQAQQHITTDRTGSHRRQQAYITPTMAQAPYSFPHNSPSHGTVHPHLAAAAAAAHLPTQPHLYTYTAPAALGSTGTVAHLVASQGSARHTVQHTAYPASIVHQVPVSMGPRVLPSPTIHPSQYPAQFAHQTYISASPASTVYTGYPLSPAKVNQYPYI
Chain of Homeodomain-interacting protein kinase 3 (Homo sapiens) (Q9H422 whole entry, looked up): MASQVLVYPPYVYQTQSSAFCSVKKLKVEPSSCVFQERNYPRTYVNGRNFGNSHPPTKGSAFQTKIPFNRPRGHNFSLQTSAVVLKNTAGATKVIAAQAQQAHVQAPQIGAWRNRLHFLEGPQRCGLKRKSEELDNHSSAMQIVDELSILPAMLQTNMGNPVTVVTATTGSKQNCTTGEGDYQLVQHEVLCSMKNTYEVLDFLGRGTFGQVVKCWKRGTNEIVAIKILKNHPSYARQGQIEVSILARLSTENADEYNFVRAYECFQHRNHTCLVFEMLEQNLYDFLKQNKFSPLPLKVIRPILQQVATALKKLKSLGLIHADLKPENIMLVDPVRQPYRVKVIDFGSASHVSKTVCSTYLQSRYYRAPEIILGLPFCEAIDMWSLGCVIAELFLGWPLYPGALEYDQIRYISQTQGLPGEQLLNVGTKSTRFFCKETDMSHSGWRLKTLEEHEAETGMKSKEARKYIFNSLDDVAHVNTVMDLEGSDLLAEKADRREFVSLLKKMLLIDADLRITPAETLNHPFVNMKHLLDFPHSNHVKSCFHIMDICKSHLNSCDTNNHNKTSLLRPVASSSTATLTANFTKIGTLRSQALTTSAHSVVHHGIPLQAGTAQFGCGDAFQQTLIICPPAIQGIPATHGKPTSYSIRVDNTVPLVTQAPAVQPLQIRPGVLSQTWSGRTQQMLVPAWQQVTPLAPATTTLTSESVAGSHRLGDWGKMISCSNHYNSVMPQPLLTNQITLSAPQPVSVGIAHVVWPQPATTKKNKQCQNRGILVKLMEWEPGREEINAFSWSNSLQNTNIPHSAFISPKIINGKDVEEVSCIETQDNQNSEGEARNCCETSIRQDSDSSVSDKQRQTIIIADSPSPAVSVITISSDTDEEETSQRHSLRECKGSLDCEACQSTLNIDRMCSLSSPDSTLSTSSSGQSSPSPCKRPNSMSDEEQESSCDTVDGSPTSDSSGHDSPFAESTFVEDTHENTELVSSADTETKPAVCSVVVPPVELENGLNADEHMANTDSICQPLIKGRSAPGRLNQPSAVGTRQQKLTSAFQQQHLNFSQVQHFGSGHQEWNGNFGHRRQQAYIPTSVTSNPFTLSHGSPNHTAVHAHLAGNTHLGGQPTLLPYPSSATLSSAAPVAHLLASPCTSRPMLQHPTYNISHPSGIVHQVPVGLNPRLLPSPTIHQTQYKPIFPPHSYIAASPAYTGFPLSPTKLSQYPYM
Chain of Glycogen synthase kinase-3 beta (Homo sapiens) (P49841 whole entry, looked up): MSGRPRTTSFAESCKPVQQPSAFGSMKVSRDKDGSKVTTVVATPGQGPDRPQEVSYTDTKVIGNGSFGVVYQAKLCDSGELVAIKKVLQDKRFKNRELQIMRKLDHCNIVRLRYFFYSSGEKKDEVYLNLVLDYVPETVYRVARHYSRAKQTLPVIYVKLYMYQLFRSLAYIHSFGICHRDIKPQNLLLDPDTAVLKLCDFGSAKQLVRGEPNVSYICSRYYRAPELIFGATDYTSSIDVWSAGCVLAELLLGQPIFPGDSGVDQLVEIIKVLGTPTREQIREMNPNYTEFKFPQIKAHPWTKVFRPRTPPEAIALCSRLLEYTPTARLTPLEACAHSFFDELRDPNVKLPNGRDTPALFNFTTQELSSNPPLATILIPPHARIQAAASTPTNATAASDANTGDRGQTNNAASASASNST
Chain of Glycogen synthase kinase-3 alpha (Homo sapiens) (P49840 2-483 limits assumed): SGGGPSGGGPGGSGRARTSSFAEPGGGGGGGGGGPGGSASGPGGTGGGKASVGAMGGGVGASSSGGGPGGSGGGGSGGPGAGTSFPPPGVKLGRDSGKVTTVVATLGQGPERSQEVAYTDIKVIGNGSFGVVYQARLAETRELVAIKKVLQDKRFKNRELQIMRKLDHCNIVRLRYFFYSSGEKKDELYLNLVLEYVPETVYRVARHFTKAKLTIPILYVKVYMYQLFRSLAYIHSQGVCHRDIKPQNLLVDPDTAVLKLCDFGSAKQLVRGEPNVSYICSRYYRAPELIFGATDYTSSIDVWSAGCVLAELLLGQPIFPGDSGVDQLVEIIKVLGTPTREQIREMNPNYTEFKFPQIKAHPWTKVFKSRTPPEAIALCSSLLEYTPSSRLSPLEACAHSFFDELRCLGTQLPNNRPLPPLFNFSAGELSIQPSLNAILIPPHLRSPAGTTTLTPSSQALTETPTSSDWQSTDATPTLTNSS

For orientation: residual activity means the signal under treatment as a percentage of the control signal. With `O=C1NC(=O)c2c1c1c3ccccc3n3c1c1c2c2ccccc2n1C1CCC3O1`, the residual activity came out at 15% in assay [1]; 3% in [2]; 40% in assay [3]; 23% in assay [4]; 42% in assay [5]; 26% in assay [6]. Moreover, the residual activity was -2% in assay [7]; -2% in assay [8]; 50% in [9]; 22% in assay [10]; 76% in assay [11]; 94% in assay [12]. For the same compound, the residual activity in [13] turned out to be 92%; in assay [14] it was 83%; in assay [15], 73%.
In the case of `CC(C)[C@H](CO)Nc1nc(Nc2cccc(Cl)c2)c2ncn(C(C)C)c2n1`, the residual activity was 95% in [16]; 44% in [17]; 134% in assay [3]; 57% in assay [4]; 97% in assay [18]; 49% in assay [19]. Also, the residual activity in assay [5] was 88%; in assay [6], 36%; in assay [8] it was 77%; in assay [9], 100%; in assay [10] it was 94%; in assay [11], 20%. Also, the residual activity in [12] was 4%; in [13], 30%; in assay [14], 4%; in assay [15] it was 98%.
`CC(C)(C)c1cc(C=C(C#N)C#N)cc(Br)c1O`: the residual activity in [20] is 104%; in assay [16] it was 113%; in assay [17] it was 102%; in assay [1] it was 117%; in assay [2], 74%; in [3], 106%. For the same compound, the residual activity came to 96% in [4]; 107% in [18]; 104% in [19]; 101% in assay [5]; 71% in [6]; 101% in [7]. Also, the residual activity in [8] amounted to 98%; in assay [9], 105%; in assay [10], 54%; in assay [11] it was 77%; in assay [12] it was 8%; in assay [13], 102%. Also, in assay [15], the residual activity worked out at 130%.
`C[S+]([O-])c1ccc(-c2nc(-c3ccc(F)cc3)c(-c3ccncc3)[nH]2)cc1` (configuration not stated): the residual activity in assay [20] was 102%; in assay [16], 109%; in assay [17], 108%; in assay [1], 86%; in [2], 49%; in assay [4], 34%. The residual activity in [18] came out at 102%; in [19] it was 97%; in assay [5] it was 110%; in assay [6] it was 100%; in [7] it was 110%; in assay [8], 102%. Further, the residual activity amounted to 88% in [9]; 35% in [10]; 105% in [11]; 52% in assay [12]; 93% in assay [13]; 61% in assay [14]. Besides, in assay [15], the residual activity was 102%.
Take `COc1ccc2c(c1)/C(=C/c1cnc[nH]1)C(=O)N2`: the residual activity in assay [20] is 76%; in [17], 42%; in assay [3] it was 42%; in assay [4], 4%; in [19] it was 52%; in [8], 49%. Also, the residual activity in assay [9] turned out to be 37%; in [10], 13%; in assay [11] it was 71%; in assay [12] it was 33%; in assay [14], 49%.
With `N/C(=N\[N+](=O)[O-])N/N=C\c1ccc(-c2cccc([N+](=O)[O-])c2)o1`, the residual activity in assay [20] turned out to be 94%; in assay [16], 100%; in assay [17], 91%; in assay [1], 99%; in assay [2], 78%; in assay [4], 97%. The residual activity in assay [18] came to 99%; in [19] it was 100%; in assay [5], 82%; in assay [6] it was 83%; in assay [9] it was 97%; in [10], 80%. For the same compound, the residual activity in assay [11] turned out to be 70%; in assay [12], 49%.
On to `CCn1cnc2c(Nc3cccc(Cl)c3)nc(N[C@@H]3CCCC[C@@H]3N)nc21`, for which the residual activity in assay [20] was found to be 68%; in assay [16] it was 74%; in assay [17] it was 24%; in assay [1], 123%; in assay [2] it was 119%; in [3] it was 132%. Moreover, the residual activity in assay [4] came out at 136%; in assay [19], 81%; in assay [5], 85%; in assay [6], 47%; in assay [7] it was 99%; in assay [8], 80%. Besides, the residual activity in assay [9] amounted to 48%; in assay [10], 3%; in assay [11], 24%; in assay [12], 4%; in assay [13], 24%; in [14], 4%. Besides, the residual activity in [15] came to 95%.
On to `CCc1nc(-c2ccc(OC)cc2)[nH]c1-c1ccncc1`, for which the residual activity amounted to 106% in assay [1]; 114% in assay [3]; 115% in assay [4]; 45% in assay [9]; 4% in assay [10]; 72% in assay [11]. Moreover, the residual activity in assay [12] worked out at 64%; in assay [13], 115%; in assay [14] it was 104%; in [15], 112%.
For the compound `CN[C@@H]1C[C@H]2O[C@@](C)([C@@H]1OC)n1c3ccccc3c3c4c(c5c6ccccc6n2c5c31)C(=O)NC4`, the residual activity in [18] came out at 87%; in [7] it was 74%; in [8], 27%; in [11] it was 0%.
`O=C1Nc2ccc3ncsc3c2/C1=C/c1c[nH]cn1`: the residual activity in [20] came out at 60%; in assay [16] it was 63%; in [17], 20%; in assay [1], 4%; in assay [2], 1%; in assay [3] it was 4%. The residual activity in assay [4] came to 0%; in assay [18] it was 64%; in [19], 26%; in assay [5], 32%; in assay [6] it was 4%; in assay [7], 31%. The residual activity was 4% in assay [8]; 3% in assay [9]; 1% in [10]; 58% in assay [11]; 19% in [12]; 67% in [13]. The residual activity in assay [14] was found to be 24%; in assay [15] it was 132%.
